Data as given in PubChem BioAssay AID651718 (The Scripps Research Institute Molecular Screening Center, 2012).
About 2,700 (0.75%) of roughly 360,000 compounds were called active. The sample holds actives, similar compounds and a random draw of the others, so the mix is not that of the screen. Cut-off read from the data, not from the text of the source: active = inhibition above about 4.5%; inactive = the rest.

System: Methionine sulfoxide reductase A (Bos taurus)
Assay: bovine MsrA enzyme inhibitors, primary screen, biochemical, absorbance, HTS (AID 651718);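 note: 0% = vehicle wells with enzyme and 100% = reference inhibitor wells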
Conditions: purified bovine MsrA, absorbance read-out; at 15.5 µM; hits give high values

inhibition, inactive:
COc1ccc(S(=O)(=O)NC(C)c2ccccc2)cc1C(=O)N1CCCCC1 (stereo not given) 0.8%
C/C(=N\NC(=S)NC1CCCCC1)c1ccc(C)o1 2.23%
CCOc1cc(/C=N/NC(=O)CN2CCCCC2)ccc1O 0.86%
COc1ccccc1CC(=O)Nc1ccc(S(=O)(=O)N2CCCC2)cc1 -0.82%
COc1ccc2[nH]c(=O)c(CNc3ccc(C)c(C)c3)cc2c1 1%
COc1ccccc1CCn1cnc(-c2ccccc2)c1C(C)C 0%
COCCN(C(=O)C(C)C)c1nnc(-c2ccc(C(C)(C)C)cc2)s1 -0.05%
CCc1nnc(NC(=O)c2ccco2)s1 2.11%
CSCc1nnc(NC(=O)c2ccc(S(=O)(=O)N3CCCCC3C)cc2)o1 (stereo not given) -0.31%
COc1ccc(C)cc1NC(=O)CNCc1cccs1 1.1%
CCCc1ccc(OCc2ccc(C(=O)N/N=C/c3cccc([N+](=O)[O-])c3)o2)c(OC)c1 0.9%
Cc1nc2ccccc2n1CC(=O)N/N=C/c1cccs1 0.96%
CC(=O)C1=C(O)C(=O)N(c2cccnc2)C1c1ccc([N+](=O)[O-])cc1 (stereo not given) 3.72%
CCNC(=S)NNC(=O)c1ccc2ncccc2c1 0.98%
CCOC(=O)c1cc(C)nc(S(C)(=O)=O)c1C#N 1.83%
Cc1cc2c(cc1C)NC1(C[C@H]3CCC(=O)N4CC[C@@H](C1)[C@@H]34)C(=NC(C)(C)CC(C)(C)C)N2 (stereo not given in full) 0.45%
CC(C(=O)NC1CCCC1)N1CCN(S(=O)(=O)c2ccccc2Cl)CC1 (stereo not given) -0.92%
Cn1c(=NC(=O)c2ccco2)sc2cccc(F)c21 4.22%
COc1cc(C2CC(=O)N3CN(Cc4ccccc4)CSC3=C2C#N)ccc1OCc1ccccc1 (stereo not given) 0.9%
CC(C)OP(=O)(OC(C)C)C(Nc1ccccc1)c1cccc([N+](=O)[O-])c1 (stereo not given) 1.56%
COc1ccc(N2C(=O)C3C(C2=O)C(C(=O)c2ccccc2)N2CCCC32)cc1 (stereo not given) 1.03%
O=C(Cc1ccccc1)Nc1ccc(NC(=O)c2cccnc2)cc1 -0.64%
O=C1[C@@H](c2ccccc2)[C@@H](c2ccccc2)N1c1ccccc1 0%
COc1cc(OC)cc(C(=O)NCCSCc2ccc(Cl)cc2)c1 -2.11%
Fc1ccccc1/C=N/Nc1cc(N2CCCCC2)ncn1 1.96%
Cc1c(C(=O)NNC(=O)c2ccncc2)oc2ccccc12 0.46%
Cn1ccs/c1=N\S(=O)(=O)c1ccc(C(C)(C)C)cc1 -0.4%
CCCN1C(=O)c2[nH]nc(-c3ccccc3)c2C1c1ccccc1 (stereo not given) 0.64%
O=c1[nH]c(-c2ccccc2)cn1C1CCN(Cc2ccc(-c3nc4ccc(F)cc4nc3-c3ccccc3)cc2)CC1 1.06%
C/C(=N\Nc1ccccc1)c1cccs1 -0.47%
COc1ccc(S(=O)(=O)N2CCCCCC2)cc1NC(=O)Cc1ccc(OC)c(OC)c1 -0.53%
COC(=O)C1=C(C)N(Cc2ccccc2C(F)(F)F)C(=NCc2ccc(C(F)(F)F)cc2)NC1c1ccc(F)cc1 (stereo not given) -2.62%
COc1cc(C=NC2CCCCC2)ccc1O 3.96%
COC(=O)Cc1nnn2c1[C@H](C)[C@H](c1ccccc1[N+](=O)[O-])OCC2 0.24%
COC(=O)N/N=C/c1ccc(-c2ccc(Cl)c(Cl)c2)o1 3.75%
CC(=O)C(C)n1cnc2scc(-c3ccc(C)cc3)c2c1=O (stereo not given) 0.23%
Brc1ccc(COCCc2cn(Cc3ccccc3)c3ccccc23)cc1 -0.08%
O=S(=O)(c1cccs1)N1CCCc2nc(-c3ccc(Br)cc3)ccc21 0.56%
COc1ccc(S(=O)(=O)Nc2ccc3c(c2)C(=O)N([C@H](C)CO)C[C@H](C)[C@@H](CN(C)C)OCCCC[C@H](C)O3)cc1 0.52%
COc1ccccc1C(=O)N1O[C@]23C=C[C@]14C[C@@H](O)CC[C@]4(C)C2CC[C@]1(C)[C@@H]([C@H](C)/C=C/[C@H](C)C(C)C)CC[C@H]13 (stereo not given in full) -0.78%
COc1ccccc1-c1n[nH]nc1C1=CC(=O)CC(C)(C)C1 2.39%
COc1ccc(C2/C(=C(/O)c3ccccc3)C(=O)C(=O)N2c2ncccn2)cc1OC (stereo not given) 1.66%
Cc1ccc(NC(=O)CC2S/C(=N/N=C3\CCCc4ccccc43)NC2=O)cc1 (stereo not given) -0.26%
Cc1cccc(-n2c(N)c(C(=O)N3CCN(C)CC3)sc2=S)c1 2.37%
Cc1cc(NCc2ccco2)n2c(nc3ccccc32)c1C#N -0.85%

inhibition, active:
Cc1c(C(=O)N2CCCc3ccccc32)oc2ccccc12 10.3%
CCCc1nc(SCC(=O)N2CCCC2)c2c(=O)n(C)c(=O)n(C)c2n1 5.22%
COc1ccc(/C=C(/NC(=O)c2ccco2)C(=O)Nc2ccc(C(C)=O)cc2)cc1 6.24%
COc1ccc(C2/C(=C(/O)c3ccccc3)C(=O)C(=O)N2C)c(OC)c1 (stereo not given) 4.89%
NC(=S)NN=Cc1ccc(OC(=O)COc2cc(Cl)c(Cl)cc2Cl)cn1 4.84%
CCn1cc(/C=C(\NC(=O)c2ccc(C)cc2)C(=O)NCCN2CCOCC2)c2ccccc21 4.67%
CCOC(=O)C/C(C)=N\Nc1ccc([N+](=O)[O-])cc1[N+](=O)[O-] 12.8%
Cc1ccc(C(=O)Nc2ccccc2-c2ccccc2)cc1S(=O)(=O)Nc1ccccc1 4.76%
Cc1oc2c(c1C(=O)N1CCOCC1)C(=O)c1ccccc1C2=O 14.1%
COc1cc(/C=N/Nc2nn3cnnc3c3ccccc23)cc(OC)c1OC 5.31%
